# Out of some 48,000 compounds screened, about 13,000 (27%) showed an effect of 50% or more. The list shows a part of the results.
# Test system: Wolbachia pipientis
# Assay: Anti-Wolbachia Cell-Based Screen
# Assay type: functional
# Parameters: scale not given: in the data most compounds retested in dose-response had high values
# Conditions: 5 µM
row,Compound,Percent Effect [%]
1,COCC(=O)NC[C@H]1CC[C@H](c2nnc(-c3ccncc3)o2)CC1,130.9
2,OC(CN1CCC(c2ccn[nH]2)CC1)c1cccc(C(F)(F)F)c1 (centres undefined),117.8
3,CCS(=O)(=O)N1C[C@@H]2CN(Cc3ccco3)CCO[C@@H]2C1.O=C(O)C(F)(F)F,-13.85
4,N#Cc1cccnc1NCCC1CCN(CC(F)(F)F)CC1,-14.98
5,O=c1cc(N2CCCC2)cnn1CC(F)F,95.3
6,O=C(O)C(F)(F)F.O=C(c1ccccn1)N1CCn2cnc(COCC3CC3)c2C1,22.66
7,COCCN1CC2(CCC1=O)CCN(Cc1nnc(C)o1)CC2,2.828
8,Cc1nc(C)c(COc2ccc(S(=O)(=O)N(C)C)cc2)s1,94.55
9,CCS(=O)(=O)N1CCC2(CC(=O)N(c3ccc4c(c3)OCO4)C2)C1 (centres undefined),-0.7388
10,N[C@H]1CN(CCOc2ccc(F)cc2)C[C@@H]1C1CC1,-23.63
11,O=C(Cn1ccc2ncccc2c1=O)N1CCSCC1,-22.33
12,CCOC(=O)CCC(=O)N1CCC(Oc2ccc(C(F)(F)F)cn2)CC1,3.938
13,CN1CCC(NC(=O)Nc2ccc(Cl)c(F)c2)C1=O (centres undefined),7.915
14,Cc1ccc(CCNc2nccc(-c3cc(C(=O)O)ccn3)n2)o1,-34.17
15,NC(=O)C1CCN(C(=O)CCn2ccc3cc(Br)ccc32)CC1,25.85
16,CNS(=O)(=O)CC1CCCN1c1ccccn1 (centres undefined),-17.04
17,COc1c(CNCc2ccc(C(=O)N3CCCC3)cc2)c(C)nn1C.Cl,173.2
18,Cc1ccc(S(C)(=O)=O)cc1C(=O)NS(C)(=O)=O,-9.422
19,COCCN(CCOC)C(=O)c1ccc(Cn2nc(C)cc2C)cc1,-2.502
20,COCC(=O)N1CC(c2ccnc(Nc3cc(C(F)(F)F)ccn3)n2)C1,171.1
21,CCOC1CCN(C(=O)c2ccc(-n3ncc(C#N)c3N)cc2)CC1,-10.17
22,Cc1ccc(N2CCCC3(CCN(C(=O)c4sccc4C)C3)C2)nn1 (centres undefined),-21.87
23,CC(c1cccs1)N(C)C(=O)c1cc(CN(C)Cc2ccccc2)on1 (centres undefined),-11.33
24,CC(NC(=O)c1cccs1)C(=O)NCc1cccnc1N1CCCCC1 (centres undefined),-0.6319

row,Compound,Percent Effect [%]
1,COc1ccc(C2OC(COc3ccc(C)cc3)=NN2C(C)=O)cc1 (centres undefined),120.9
2,O=C(NCCCN1CCN(c2ncccn2)CC1)NCC1CCOC1 (centres undefined),1.135
3,Cn1ccnc1CN1CCC(c2ccnc(-c3cccc(O)c3)c2)C1 (centres undefined),8.376
4,Cc1cc(CN2CCCC2)cc(Oc2ccc(C(F)(F)F)cn2)c1,9.077
5,CCOC(=O)c1ccc(CNC(=O)c2ccon2)o1,45.33
6,CCn1cc(CN2CCCN(C(=O)CCN3CCCC3=O)CC2)cn1,112.3
7,CC1CCN(CC2(O)CCCN(Cc3cccc(F)c3F)C2=O)CC1 (centres undefined),-9.136
8,COc1cc2nc3n(c(=O)c2cc1OC)CCN(C(=O)C1CCC1)CC3,115.6
9,C=Cc1ccc(CSc2nc3c(c(=O)[nH]2)CN(CCC)CC3)cc1,-6.559
10,O=C(Nc1ccnc(OC2CCOC2)c1)c1ccc(F)cc1Cl (centres undefined),-10.63
11,CCc1nsc(NC2CCCn3nc(COC)nc32)n1 (centres undefined),-2.766
12,O=C(NCCn1cccc1)C1CCN(C2CCCCC2)CC1,3.682
13,Cc1cc(C(F)(F)F)nc(CCNC(C)Cn2ccnc2)n1 (centres undefined),111.3
14,Cc1nc(C)c2c(n1)CCN(Cc1ccsc1)CC2,5.852
15,CS(=O)(=O)CCSC1CCN(c2ccccc2F)C1=O (centres undefined),-0.4258
16,CCCNC(=O)c1ccc(S(=O)(=O)NCC2(COC)CCCC2)cc1,10.08
17,Cc1cccc(-c2nccnc2C2CCN(C)CC2)c1C,64.83
18,Cc1nc(N2CCOc3ccc(CO)cc3C2)c2c(C)noc2n1,-4.645
19,Cn1cncc1-c1nnc([C@H]2CCN(C3CCOCC3)C2)o1,-2.913
20,Cc1cc(N2CCC3(CCCN(C4CCOCC4)C3=O)C2)ccn1 (centres undefined),118.2
21,Cc1nc2n(n1)CC(NCc1cc(Cl)c3c(c1)OCCO3)CC2 (centres undefined),95.39
22,CSc1nccc(N2C[C@@H]3CC[C@H](C2)N(CC2CCC2)C3=O)n1,23.13
23,O=S(=O)(Nc1cnn(C2CCOCC2)c1)c1ccc2c(c1)CCO2,-1.173
24,O=C(c1ccc(F)c(F)c1)N1CCCCC1c1nc[nH]n1 (centres undefined),17.06

row,Compound,Percent Effect [%]
1,CCCc1c(C2CCOC(C)(C)C2)nc(N)c(C#N)c1-c1cnn(C)c1 (centres undefined),105.7
2,CC(C)(C)CN(CCC#N)C(=O)Cc1ccc(-n2cnnn2)cc1,-11.58
3,CN(Cc1nnc(-c2ccco2)o1)Cc1nc2c(s1)CCCC2,-12.52
4,CN1CCN2CCN(C(=O)c3cnn4cc(CCO)cnc34)CC2C1 (centres undefined),-3.17
5,CCCN1CCC(C(=O)NCCN(CC)c2ccccc2C)CC1,6.668
6,c1nc(N2CCN(Cc3nnnn3C3CC3)CC2)c2sccc2n1,-5.403
7,Cn1cc(S(=O)(=O)NC(=O)C2(c3ccccc3)CCC2)cn1,-6.386
8,COc1cccc(CN2CCCC2Cn2nc(C)nc2C)c1 (centres undefined),137
9,CCCn1ncc(CN(Cc2ccsc2)Cc2ccco2)c1C,-9.54
10,COCC1c2nnn(C)c2CCN1C(=O)Cc1ccc2c(c1)OCO2 (centres undefined),20.75
11,CCCc1nnc(NCCc2noc(C3CCCC3)n2)o1,110.1
12,CC(C)(C)c1ncc2c(n1)CN(C(=O)c1ccc3[nH]cnc3c1)C2,-16.99
13,CC(C)NC(=O)N1CCC2(CC1)NC(=O)CC2c1ccncc1.O=C(O)C(F)(F)F (centres undefined),-5.587
14,CC(C)c1nc2c(n1C)CCN(CC(=O)Nc1ccc(Cl)cn1)C2,6.553
15,N#Cc1ccnc(N2CCC(NCCN3CCCC3)CC2)c1,4.204
16,COCc1nccc(C2CCCN(Cc3ccc(SC)cc3)C2)n1 (centres undefined),-16.87
17,CN(C)CC1(O)CCCN(c2nc(-c3ccccc3)no2)CC1 (centres undefined),-0.08727
18,CCSCCNC(=O)C(c1cccc(F)c1)N(C)C (centres undefined),-18.47
19,O=C1NC(c2ccccc2)=N[C@@]12CC[C@@H]1CN(S(=O)(=O)C3CC3)C[C@@H]12,2.973
20,Cc1cccc(C(=O)N2C[C@@H]3CCN(C(C)C)C[C@@H]3C2)c1.O=C(O)C(F)(F)F,-3.353
21,CC(C)CC(=O)N1CCN(Cc2cc(-c3ccncc3)nn2C)CC1,111
22,Cc1c(CS(C)(=O)=O)cccc1NCCCC1CCCC1,-1.975
23,O=C1NCCCc2[nH]c(Cc3ccc(F)cc3)nc21,-3.55
24,Cc1cscc1C(=O)Nc1cc(CSCCO)ccn1,-31.68

row,Compound,Percent Effect [%]
1,Cc1nc(C)n(C2CCCN(C(=O)c3cccnc3NC(C)C)C2)n1 (centres undefined),-8.043
2,O=C(Cc1cccs1)NC1CCN(c2cccc(F)c2)CC1,-15.75
3,Cc1nc(-c2ccsc2)ccc1C(=O)O,-6.285
4,CCCn1ccnc1-c1nccn1CCn1cnnc1,87.43
5,CCCNC(=O)c1ccc(-c2ccco2)[nH]c1=O,7.034
6,O=C(NCc1nnc2n1CCCCC2)N1CCc2sccc2C1,8.039
7,CN(C)C(=O)CN1C[C@@H]2CC[C@H](C1)N(Cc1c(F)cccc1Cl)C2,-24.65
8,COc1ccc(CCN2CCc3c(nc(C4CC4)n3C)C2)cc1,-1.016
9,O=C(NCC1(O)COCCN(Cc2ccc(O)cc2)C1)c1cnccn1 (centres undefined),136.8
10,O=C1COC2(CCN(Cc3ccccn3)CC2)CN1CC1CC1,3.205
11,CCOc1cccc2c1OCC(C(=O)NS(=O)(=O)c1cccs1)=C2,95.96
12,Cc1ccc(OC2CCN(C(=O)C(C)Cn3cccn3)CC2)cc1 (centres undefined),-8.941
13,O=C(CN1CCC(c2ccnn2CCO)CC1)NCc1cccs1,-0.7289
14,CCOCC1CN(Cc2cccnc2OC)Cc2cnn(C)c21.O=C(O)C(F)(F)F.O=C(O)C(F)(F)F.O=C(O)C(F)(F)F (centres undefined),2.379
15,Cc1cc(C)n(CC2CN(CC(=O)NC3CCCCC3)CCO2)n1 (centres undefined),116.8
16,O=S(=O)(NCCNc1ccc(-n2cccc2)nn1)c1ccccc1,-5.245
17,Oc1nnc(-c2ccccc2)c2sc(N3CCCCC3)nc12,-2.363
18,Cc1ccc(C(=O)N2CCC3(CCN3c3ncccn3)C2)cn1.O=C(O)C(F)(F)F (centres undefined),98.39
19,Cc1nc(N2CCOCC2)nc2c1CCN(c1nccs1)CC2,1.797
20,Cc1noc(NCc2cn(C)nc2-c2ccncc2)n1,86.63
21,CS(=O)(=O)NC(=O)c1nnn(-c2ccccc2)c1C1CC1,97.89
22,COCCO[C@@H]1CCN(C(=O)c2ccc(C)o2)[C@@H]1Cc1cnn(C)c1,-2.237

# From ChEMBL document CHEMBL3988442, “University of Dundee, Small-Polar-MMV Screening Library” (2021)
